Assay results reported in the supplement of paper PMC12350171.
Where a name gives a salt, the structure may show the parent alone. Values without a mark were called inactive.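 The calls were made as follows: active = AUC significantly below DMSO controls by Student t-fit with adjusted P under 0.01; inactive = not significantly reduced.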

These molecules were tested on Shigella flexneri (assay: growth AUC normalised to DMSO control (fraction of control); higher = less growth inhibition, active = hit call of the paper). Settings: 20 µM.
Procedure, shortened: (§1)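 Pathogens passaged twice anaerobically were inoculated at a starting OD578 of 0.01 into pre-reduced mGAM plates with drug at 20 μM and 1% DMSO, sealed with breathable membranes. Haemophilus parainfluenzae medium was supplemented with hemin and NAD. OD578 was read hourly for 24 h, with three biological replicates. Growth-curve AUC was computed by the trapezoidal rule up to the exponential-to-stationary transition and normalised to DMSO controls on the same plate.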

Row | Structure (SMILES) | growth AUC normalised to DMSO control
1 | S=c1[nH]cnc2nc[nH]c12 [Mercaptopurine] | 1.01
2 | CC/C(=C(\c1ccccc1)c1ccc(OCCN(C)C)cc1)c1ccccc1 [Tamoxifen citrate] | 1.01
3 | CC(=O)OCC(=O)[C@@]1(O)CC[C@H]2[C@@H]3CCC4=CC(=O)CC[C@]4(C)[C@@]3(F)[C@@H](O)C[C@@]21C [Fludrocortisone acetate] | 0.988
4 | CC[C@@H](CO)NCCN[C@@H](CC)CO [Ethambutol dihydrochloride] | 0.976
5 | O=C(Nc1cccc2c(=O)cc(-c3nnn[nH]3)oc12)c1ccc(OCCCCc2ccccc2)cc1 [Pranlukast] | 0.991
6 | CC(=C(CCO)SSCC1CCCO1)N(C=O)Cc1cnc(C)nc1N (stereo in doubt) [Fursultiamine hydrochloride] | 0.965
7 | Cc1ncc([N+](=O)[O-])n1CC(O)CCl (stereo not given) [Ornidazole] | 0.987
8 | CCC(=O)O[C@]1(C(=O)SCF)[C@H](C)C[C@H]2[C@@H]3C[C@H](F)C4=CC(=O)C=C[C@]4(C)[C@@]3(F)[C@@H](O)C[C@@]21C [Fluticasone propionate] | 1.01
9 | Cc1cccc(C)c1OCC(C)N (stereo not given) [Mexiletine hydrochloride] | 1.05
10 | CCC(=O)OCC(=O)[C@@]1(OC(=O)CC)[C@H](C)C[C@H]2[C@H]3[C@H]([C@@H](O)C[C@@]21C)[C@@]1(C)C=CC(=O)C=C1C[C@H]3Cl [Alclometasone dipropionate] | 0.974
11 | NC(=O)c1cccnc1 [Nicotinamide] | 1.06
12 | c1ccc(CC2=NCCN2)cc1 [Tolazoline hydrochloride] | 1.02
13 | COc1cccc2c1C(=O)c1c(O)c3c(c(O)c1C2=O)C[C@@](O)(C(=O)CO)C[C@@H]3O[C@H]1C[C@H](N)[C@H](O)[C@H](C)O1 [Doxorubicin hydrochloride] | 0.932
14 | CC(=O)NC[C@H]1CN(c2ccc(N3CCOCC3)c(F)c2)C(=O)O1 [Linezolid] | 0.806 (active)
15 | NC1CCN(c2nc3c(cc2F)c(=O)c(C(=O)O)cn3-c2ccc(F)cc2F)C1 (stereo not given) [Tosufloxacin hydrochloride] | 0.0173 (active)
16 | CCn1cc(C(=O)O)c(=O)c2cc(F)c(N3CCNCC3)cc21 [Norfloxacin] | 0.0176 (active)
17 | CCC1=C(C)CN(C(=O)NCCc2ccc(S(=O)(=O)NC(=O)N[C@H]3CC[C@H](C)CC3)cc2)C1=O [Glimepiride] | 1.01
18 | COc1ccc(C(=O)c2ccccc2O)c(O)c1 [Dioxybenzone] | 0.983
19 | C[C@H](O)C(=O)Nc1c(I)c(C(=O)NC(CO)CO)c(I)c(C(=O)NC(CO)CO)c1I [Iopamidol] | 1.08
20 | CCCOc1ccccc1-c1nc2[nH]nnc2c(=O)[nH]1 [Zaprinast] | 0.977
21 | CCCCc1oc2ccccc2c1C(=O)c1cc(I)c(OCCN(CC)CC)c(I)c1 [Amiodarone hydrochloride] | 1.04
22 | CC(C(=O)O)c1ccc(-c2ccccc2)c(F)c1 (stereo not given) [Flurbiprofen] | 0.98
23 | C[C@]12C=CC(=O)C=C1CC[C@@H]1[C@@H]2[C@@H](O)C[C@@]2(C)[C@H]1CC[C@]2(O)C(=O)CO [Prednisolone] | 0.96
24 | CNCCc1ccccn1 [Betahistine mesylate] | 0.976
25 | C[C@]12C=CC(=O)C=C1CC[C@@H]1[C@@H]2C(=O)C[C@@]2(C)[C@H]1CC[C@]2(O)C(=O)CO [Prednisone] | 0.994
26 | C[N+](C)(C)CCCCCC[N+](C)(C)C [Hexamethonium dibromide dihydrate] | 0.996
27 | CCCCNC(=O)NS(=O)(=O)c1ccc(C)cc1 [Tolbutamide] | 0.995
28 | COc1cc2nc(N3CCN(C(=O)C4CCCO4)CC3)nc(N)c2cc1OC (stereo not given) [Terazosin hydrochloride] | 0.96
29 | CC(=O)N1CCN(c2ccc(OCC3COC(Cn4ccnc4)(c4ccc(Cl)cc4Cl)O3)cc2)CC1 (stereo not given) [Ketoconazole] | 0.998

What follows are molecules tested on Vibrio cholerae in the same assay as above. Settings: 20 µM.
Procedure, shortened: as §1

Row | Structure (SMILES) | growth AUC normalised to DMSO control
30 | CCN[C@H]1CN(CCCOC)S(=O)(=O)c2sc(S(N)(=O)=O)cc21 [Brinzolamide] | 0.965
31 | CN1CCCN=C1/C=C/c1cccs1 [Pyrantel tartrate] | 1.01
32 | CN1CCc2cccc3c2[C@H]1Cc1ccc(O)c(O)c1-3 [R(-) Apomorphine hydrochloride hemihydrate] | 1.01
33 | CCCCCCCN(CC)CCCC(O)c1ccc(NS(C)(=O)=O)cc1 (stereo not given) [Ibutilide fumarate] | 0.964
34 | Clc1ccc2c(c1)C(N1CCNCC1)=Nc1ccccc1O2 [Amoxapine] | 0.8 (active)
35 | Cc1c(OCC(F)(F)F)ccnc1C[S+]([O-])c1nc2ccccc2[nH]1 (stereo not given) [Lansoprazole] | 0.941
36 | Nc1ccc(/N=N/c2ccccc2)c(N)n1 [Phenazopyridine hydrochloride] | 0.927
37 | C[C@]12CC[C@@H]3c4ccc(O)cc4C[C@@H](CCCCCCCCC[S+]([O-])CCCC(F)(F)C(F)(F)F)[C@H]3[C@@H]1CC[C@@H]2O (stereo not given in full) [Fulvestrant] | 1.01
38 | OCCOCCN1CCN(C(c2ccccc2)c2ccc(Cl)cc2)CC1 (stereo not given) [Hydroxyzine dihydrochloride] | 0.975
39 | CNCCCC12CCC(c3ccccc31)c1ccccc12 [Maprotiline hydrochloride] | 0.942
40 | CC[C@H](C)C(=O)O[C@H]1C[C@H](O)C=C2C=C[C@H](C)[C@H](CC[C@@H](O)C[C@@H](O)CC(=O)O)[C@H]21 [Pravastatin] | 1.09
41 | S=c1[nH]cnc2nc[nH]c12 [Mercaptopurine] | 1
42 | CC/C(=C(\c1ccccc1)c1ccc(OCCN(C)C)cc1)c1ccccc1 [Tamoxifen citrate] | 1
43 | CC(=O)OCC(=O)[C@@]1(O)CC[C@H]2[C@@H]3CCC4=CC(=O)CC[C@]4(C)[C@@]3(F)[C@@H](O)C[C@@]21C [Fludrocortisone acetate] | 1
44 | CC[C@@H](CO)NCCN[C@@H](CC)CO [Ethambutol dihydrochloride] | 1
45 | O=C(Nc1cccc2c(=O)cc(-c3nnn[nH]3)oc12)c1ccc(OCCCCc2ccccc2)cc1 [Pranlukast] | 1
46 | CC(=C(CCO)SSCC1CCCO1)N(C=O)Cc1cnc(C)nc1N (stereo in doubt) [Fursultiamine hydrochloride] | 1
47 | Cc1ncc([N+](=O)[O-])n1CC(O)CCl (stereo not given) [Ornidazole] | 1.01

Row | Structure (SMILES) | growth AUC normalised to DMSO control
48 | CCC(=O)O[C@]1(C(=O)SCF)[C@H](C)C[C@H]2[C@@H]3C[C@H](F)C4=CC(=O)C=C[C@]4(C)[C@@]3(F)[C@@H](O)C[C@@]21C [Fluticasone propionate] | 1
49 | Cc1cccc(C)c1OCC(C)N (stereo not given) [Mexiletine hydrochloride] | 1.05
50 | CCC(=O)OCC(=O)[C@@]1(OC(=O)CC)[C@H](C)C[C@H]2[C@H]3[C@H]([C@@H](O)C[C@@]21C)[C@@]1(C)C=CC(=O)C=C1C[C@H]3Cl [Alclometasone dipropionate] | 0.999
51 | NC(=O)c1cccnc1 [Nicotinamide] | 1.05
52 | c1ccc(CC2=NCCN2)cc1 [Tolazoline hydrochloride] | 1.02
53 | COc1cccc2c1C(=O)c1c(O)c3c(c(O)c1C2=O)C[C@@](O)(C(=O)CO)C[C@@H]3O[C@H]1C[C@H](N)[C@H](O)[C@H](C)O1 [Doxorubicin hydrochloride] | 0.998
54 | CC(=O)NC[C@H]1CN(c2ccc(N3CCOCC3)c(F)c2)C(=O)O1 [Linezolid] | 0.0187 (active)
55 | NC1CCN(c2nc3c(cc2F)c(=O)c(C(=O)O)cn3-c2ccc(F)cc2F)C1 (stereo not given) [Tosufloxacin hydrochloride] | 0.0443 (active)
56 | CCn1cc(C(=O)O)c(=O)c2cc(F)c(N3CCNCC3)cc21 [Norfloxacin] | 0.0427 (active)
57 | CCC1=C(C)CN(C(=O)NCCc2ccc(S(=O)(=O)NC(=O)N[C@H]3CC[C@H](C)CC3)cc2)C1=O [Glimepiride] | 1.02
58 | COc1ccc(C(=O)c2ccccc2O)c(O)c1 [Dioxybenzone] | 0.909
59 | C[C@H](O)C(=O)Nc1c(I)c(C(=O)NC(CO)CO)c(I)c(C(=O)NC(CO)CO)c1I [Iopamidol] | 1.07
60 | CCCOc1ccccc1-c1nc2[nH]nnc2c(=O)[nH]1 [Zaprinast] | 0.985
61 | CCCCc1oc2ccccc2c1C(=O)c1cc(I)c(OCCN(CC)CC)c(I)c1 [Amiodarone hydrochloride] | 1
62 | CC(C(=O)O)c1ccc(-c2ccccc2)c(F)c1 (stereo not given) [Flurbiprofen] | 0.96
63 | C[C@]12C=CC(=O)C=C1CC[C@@H]1[C@@H]2[C@@H](O)C[C@@]2(C)[C@H]1CC[C@]2(O)C(=O)CO [Prednisolone] | 0.971
64 | CNCCc1ccccn1 [Betahistine mesylate] | 0.985
65 | C[C@]12C=CC(=O)C=C1CC[C@@H]1[C@@H]2C(=O)C[C@@]2(C)[C@H]1CC[C@]2(O)C(=O)CO [Prednisone] | 1
